Measured values reported in PubChem BioAssay.

test system: PRMT1 (protein arginine N-methyltransferase 1); assay: small molecules binding arginine methyltransferase PRMT1 – biochemical, small-molecule microarray, 635 nm fluorescence, primary screen (AID 1088); conditions: higher = more signal

Q: With `C=CCOC(=O)[C@H]1[C@@H]2C(=O)O[C@@H](c3ccccc3)[C@@H](c3ccccc3)N2[C@@H](c2ccc(OCCOC(=O)[C@@H]3C[C@@H]4C(=O)N5CCC[C@H]5C(=O)N4[C@@H]3c3ccc(O)cc3)cc2)[C@]12C(=O)Nc1ccccc12` as the compound, how does the composite z-score read?
A: 1.53

Q: For `CC(C)OC(=O)CC(=O)CC(O)c1ccc(C#N)cc1` (stereo unspecified), which composite z-score is on record?
A: 0.269

Q: `O=C(OCCF)C1=CCC(c2cccc(Cl)c2)O1` (stereo unspecified) was tested. Which composite z-score did it give?
A: 0.581

Q: How did the composite z-score turn out when `[N-]=[N+]=NCc1ccccc1[C@@H]1OC(c2ccc(OCCCO)cc2)=N[C@]1(Cc1ccccc1N=[N+]=[N-])C(=O)NCc1ccccc1` was run?
A: 1.55

Q: For `COc1ccc(C(O)C2C=CC3C(=O)N(c4ccccc4)C(=O)C3N2Nc2ccc([N+](=O)[O-])cc2)cc1OCc1ccccc1` (stereo unspecified), which composite z-score is on record?
A: 0.923

Q: `Cc1ccccc1C(O)C1C=CC2C(=O)N(C)C(=O)C2N1N1CCCCC1` (stereo unspecified) was tested. Which composite z-score did it give?
A: 1.11

Q: `COCCOC(=O)N1C(=O)[C@@]2(c3cc(C#CCNC(N)=O)ccc31)[C@H](c1ccccc1OCCO)N1[C@H](c3ccccc3)[C@H](c3ccccc3)OC(=O)[C@H]1[C@@H]2C(N)=O` was tested. Which composite z-score did it give?
A: 1.55

Q: With `O=C1C2C=CC(C(O)c3cccs3)N(Nc3ccccc3F)C2C(=O)N1c1ccccc1` (stereo unspecified) as the compound, how does the composite z-score read?
A: -0.441

Q: Which composite z-score does the source give for `COC(=O)C1=CC(CCCO)=CC(C2CC2)N(Cc2sc3ccccc3c2Cl)C=C1C(=O)OC` (stereo unspecified) here?
A: 1.54

Q: `COCCOC(=O)N1C(=O)[C@@]2(c3cc(C#Cc4ccc(OC)cc4)ccc31)[C@H](C(=O)N1CCN(c3ncccn3)CC1)[C@H]1C(=O)O[C@H](c3ccccc3)[C@H](c3ccccc3)N1[C@@H]2c1ccc(O)cc1` was tested. Which composite z-score did it give?
A: 0.344

Q: Which composite z-score does the source give for `CN(C)C(=O)[C@]1(CCC(=O)OC(C)(C)C)N=C(c2ccc(OCCCO)cc2)O[C@@H]1c1ccccc1N=[N+]=[N-]` here?
A: 1.54

Q: Which composite z-score does the source give for `C=CCC(OC(C)=O)[C@@H]1[C@@H](N(Cc2cc3ccccc3o2)C(=O)c2ccc(C)cc2)c2cc(OCCCO)ccc2N1C(=O)c1ccc2ccccc2c1` (stereo partly specified) here?
A: -0.21

Q: `COC(=O)[C@@]1(Cc2ccc(OC)cc2)[C@H]2c3cc(C(=O)N4CCCC4)n(Cc4ccccn4)c3C[C@H]2CN1C(=O)c1ccccc1` was tested. Which composite z-score did it give?
A: 0.897

Q: With `Cc1ccc(S[C@]2(C(=O)NCc3ccccc3)CC(=O)N(Cc3ccccc3Cl)[C@@H]2c2ccc(CO)cc2I)cc1` as the compound, how does the composite z-score read?
A: 1.08

Q: Which composite z-score does the source give for `COc1ccc([Si](C)(C)[C@@H]2[C@@H](CCn3cc([C@H](O)c4ccccc4)nn3)O[C@]3(C(=O)N(Cc4cccc(N5CCOC5=O)c4)c4ccccc43)[C@H]2C)cc1` here?
A: -0.217

Q: For `CCN(CC)c1ccc(N2CC=CC34O[C@@H]5/C=C\CCCOC(=O)C5[C@H]3C(=O)N(C(CO)C(C)C)[C@@H]4C2=O)cc1` (stereo partly specified), which composite z-score is on record?
A: 0.0395

Q: Which composite z-score does the source give for `Cc1ccc(S[C@]2(C(=O)NC3CC3)CC(=O)N(Cc3ccccc3)[C@@H]2c2ccc(CO)cc2)cc1` here?
A: 0.0655

Q: Which composite z-score does the source give for `O=C1OCCC/C=C\[C@H]2OC34C=CCN(Cn5nnc6ccccc65)C(=O)[C@H]3N(CCCCCO)C(=O)[C@@H]4C12` (stereo partly specified) here?
A: -1.29

Q: Which composite z-score does the source give for `CCN(CC)c1ccc(N2CC=CC34O[C@@H]5C=CCCOC(=O)C5[C@H]3C(=O)N(CCCCCO)[C@@H]4C2=O)cc1` (stereo partly specified) here?
A: -0.203

Q: `O=C1O[C@@H](c2ccccc2)[C@@H](c2ccccc2)N2[C@@H](c3ccccc3OCCO)[C@]3(C(=O)Nc4ccc(C#CC5(O)CCCCCC5)cc43)[C@@H](C(=O)Nc3nc4ccccc4s3)[C@H]12` was tested. Which composite z-score did it give?
A: 1.56

Q: For `CCOC(=O)C1=C[C@@H](C(C)C)N(S(=O)(=O)c2ccc(C)cc2)[C@H]1c1ccc(C(C)C)cc1`, which composite z-score is on record?
A: 1.25

Q: For `C=CCC(OC(C)=O)[C@@H]1[C@@H](N(Cc2cccc3ccccc23)C(=O)c2cccc3ccccc23)c2cc(OCCCO)ccc2N1C(=O)c1ccc2ccccc2n1` (stereo partly specified), which composite z-score is on record?
A: 0.346

Q: Which composite z-score does the source give for `[N-]=[N+]=NCc1ccccc1C[C@]1(C(=O)NCCN2CCOCC2)N=C(c2ccc(OCCCO)cc2)O[C@H]1c1ccccc1N=[N+]=[N-]` here?
A: 1.56

Q: `CC1=C2[C@@H](CCc3ccccc3)OB(O)C[C@@H]2n2c(=O)n(-c3ccccc3)c(=O)n2C1` was tested. Which composite z-score did it give?
A: 1.02

Q: For `COc1cc2c(cc1OC)CN(C(=O)[C@@H]1[C@H]3C(=O)O[C@H](c4ccccc4)[C@H](c4ccccc4)N3[C@H](c3ccccc3OCCO)[C@@]13C(=O)Nc1ccc(C#CCNC(N)=O)cc13)CC2`, which composite z-score is on record?
A: 1.48

Q: For `C=C[C@H](C)[C@@H](O)c1ccc(O)c2ccccc12`, which composite z-score is on record?
A: -0.169

Q: With `O=C1O[C@H](c2ccccc2)[C@H](c2ccccc2)N2[C@H]1[C@@H](C(=O)O)[C@]1(C(=O)Nc3ccc(C#CC4(O)CCCCCC4)cc31)[C@H]2c1ccc(OCCO)cc1` as the compound, how does the composite z-score read?
A: 1.37

Q: How did the composite z-score turn out when `CC(=CC1CCCCC1)[C@@H](NC(=O)c1ccc(C(F)(F)F)cc1)c1ccc(-c2ccccc2)cc1` was run?
A: -0.211

Q: With `CN1C(=O)C2C(C1=O)C1C=C(CCCO)C2C(c2cccs2)N1C` (stereo unspecified) as the compound, how does the composite z-score read?
A: -0.214

Q: For `CC(C)NC(=O)[C@@]1(Cc2ccccc2I)c2ccccc2C(=O)N(Cc2ccccc2)[C@H]1c1ccc(CO)cc1`, which composite z-score is on record?
A: 1.53

Q: Which composite z-score does the source give for `C=C(COC)C(=O)CC[C@H](OC(C)=O)c1cccc(OCCO)c1` here?
A: 0.591

Q: For `[N-]=[N+]=NCc1ccccc1[C@H]1OC(c2ccc(OCCCO)cc2)=N[C@@]1(CCS(=O)(=O)c1ccccc1)C(=O)N1CCOCC1`, which composite z-score is on record?
A: 1.27

Q: With `COC(=O)[C@@]1(Cc2ccc(OC)cc2)[C@H]2c3cc(C(=O)N4CCCC4)n(CCc4c[nH]c5cc(F)ccc45)c3C[C@H]2CN1C(=O)c1ccccc1` as the compound, how does the composite z-score read?
A: 1.09

Q: Which composite z-score does the source give for `CC(C)CNC(=O)[C@@H]1c2ccccc2C(=O)N(Cc2cc(C(F)(F)F)cc(C(F)(F)F)c2)[C@H]1c1ccc(CO)cc1` here?
A: 0.457

Q: Which composite z-score does the source give for `[N-]=[N+]=NCc1ccccc1[C@@H]1OC(c2ccc(OCCCO)cc2)=N[C@]1(Cc1ccccc1)C(=O)N1CCCCC1` here?
A: 1.15

Q: Which composite z-score does the source give for `CC(=O)C1=CCC(c2ccccc2)N(S(=O)(=O)c2ccc(C)cc2)C1` (stereo unspecified) here?
A: 1.53
